Screening results deposited in PubChem by National Center for Advancing Translational Sciences (NCATS).
Menin-MLL FL inh: displaces fluorescein MLL peptide from human menin. Fluorescence polarization, fluorescein-MLL peptide displacement from menin. FP activity change, % at 61.4 µM. 290,000 tested, under 10 active. AID 1766; active = well fitted curve in the direction sought with a large enough effect in the polarisation, not every such curve was filed as active; inconclusive = small, poorly fitted or top-dose-only effect, or effect the other way, or a change in a side signal; inactive = no such curve, though single readings can be large or run the other way; the % refers to the polarisation
IDH1 R132H inh: inhibitors of human mutant IDH1 R132H | Potency, µM (top dose mostly 76.6 µM), hits mostly inhibitors | IDH1-R132H enzyme, NADPH consumption, diaphorase/resazurin fluorescence | 390,000 tested, 0.093% active | O75874; also: nearly all actives have a fitted effect of over 65% in size
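IDH1-R132H (0.5 ug/mL dispensed) in pH 7.5 Tris buffer was preincubated 30 min with compound, then given a substrate mix of 0.016 mM NADPH and 2 mM alpha-KG for 80 min at room temperature; remaining NADPH was read by diaphorase/resazurin fluorescence.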
pAkt inh: inhibitors of Akt phosphorylation; Neuro2A IGF-stimulated pAkt S473 HTRF, 20 min; active compounds read low; activity change, % for hits at 50 µM; 360,000 tested, 0.32% active; AID 651550; in the data active = activity change below about -80%; inconclusive = mostly about -51% to -80%
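Neuro2A cells (4,500/well, DMEM with 0.5% FBS) were treated with compound at a single 50 µM final concentration, stimulated with 6 nM IGF for 20 min at 37 °C, and lysed. Phospho-Akt Ser473 was read by HTRF as 665/615 ratio ×10^4.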
LDHA inh: inhibitors of human lactate dehydrogenase A; activity change, % (values are at about 110 or 230 µM); P00338; AID 1347041; 480,000 tested, 0.15% active; purified LDHA, NADH/diaphorase-resazurin fluorescence; active compounds read low; in the data active = activity change below about -30%; inconclusive = mostly about -25% to -30%
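Resorufin fluorescence (ex540/em590), read at 0 and 20 min after diaphorase/resazurin addition, reports the NADH left after a 5 min room-temperature reaction of 2 nM human LDH5 with 0.06 mM NADH and 0.2 mM pyruvate.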
Menin MLL FP TR: menin-MLL binding inhibition, Texas Red mutant peptide; O00255; Menin + Texas Red MLL mutant peptide, fluorescence polarization; Potency, µM (series often up to 61.6 µM), usual class: inhibitors; 270,000 tested, 0.23% active; AID 1768; active = well fitted inhibition curve with a large enough effect in the polarisation, with a control signal flat, not every such curve was filed as active; inconclusive = small, poorly fitted or top-dose-only effect, or effect the other way, or a change in a side signal; inactive = no such curve, though single readings can be large or run the other way; the % refers to the polarisation
CXXC DNA block: MLL CXXC-DNA interaction inhibition; Q03164; MLL-CXXC / FITC-HOXA9 DNA fluorescence polarization; Potency, µM (series often up to 115 µM), usual class: inhibitors; 290,000 tested, 0.037% active; active = well fitted inhibition curve with a large enough effect in the polarisation, with a control signal flat, not every such curve was filed as active; inconclusive = small, poorly fitted or top-dose-only effect, or effect the other way, or a change in a side signal; inactive = no such curve, though single readings can be large or run the other way; the % refers to the polarisation
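Purified MLL-CXXC (added from a 7 uM solution) was preincubated 5 min at ambient with pinned compounds in 50 mM Tris-HCl pH 7.5, 50 mM NaCl, 1 mM DTT, 0.05% BSA. Fluorescein-labeled HOX-A9 DNA (50 nM solution) followed, 30 min, then polarization read.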
MLL CXXC FP-Fl: MLL CXXC-DNA interaction inhibition, fluorescein FP; 200 tested, 70% active; Potency, µM (series often up to 345 µM), actives largely listed as inhibitors; shares compounds with CXXC DNA block; MLL CXXC-DNA binding, fluorescein FP; also: nearly all actives have a fitted effect of over 80% in size
MLL CXXC FP-TR: MLL CXXC-DNA interaction inhibition, Texas Red FP. shares compounds with CXXC DNA block. MLL CXXC-DNA binding, Texas Red fluorescence polarization. Potency, µM (doses to about 345 µM), most hits filed as inhibitors. 200 tested, 40% active. AID 624161; also: nearly all actives have a fitted effect of over 75% in size
MLL CXXC TRF: inhibitors of human MLL CXXC domain-DNA interaction, HTRF format. shares compounds with CXXC DNA block. MLL CXXC-DNA binding, HTRF, biochemical. Potency, µM (highest dose often 172 µM), hits mostly inhibitors. 210 tested, 30% active. AID 624162; also: nearly all actives have a fitted effect of over 80% in size
Resorufin autofl: counter-screen for mutant IDH1 inhibitors: fluorescence interference | shares compounds with IDH1 R132H inh | Resorufin detection reagent fluorescence interference, cell-free | inhibition of signal, % at 51.2 µM | 750 tested, under 10 active
WT IDH1 inh: inhibits human wild-type IDH1, mutant selectivity check | 750 tested, 9% active | Potency, µM (doses to about 115 µM), most hits filed as inhibitors | shares compounds with IDH1 R132H inh | WT IDH1 enzyme, NADPH diaphorase/resazurin fluorescence; also: nearly all actives have a fitted effect of over 55% in size
IDH1 R132H conf: mutant IDH1 (human) inhibition, confirmed; AID 624002; 750 tested, 83% active; shares compounds with IDH1 R132H inh; Potency, µM (top dose mostly 76.6 µM), actives largely listed as inhibitors; IDH1 R132H enzyme, NADPH diaphorase/resazurin fluorescence; also: nearly all actives have a fitted effect of over 50% in size
Large screens that a line does not name were inactive (follow-up assays come after a bar, where shown). Shown are actives, neighbours in structure and some others; about 0.54% of the full set was active somewhere. Unless noted, calls follow the shape of the dose curve; as a rule, active = well fitted curve in the direction sought with a large enough effect; inconclusive = small, poorly fitted or top-dose-only effect, or another doubt; inactive = no such curve, though single readings can be large; an effect the other way counts as inactive or inconclusive.

C=CCNC(=O)c1c(N)n(Cc2ccccc2)c2nc3ccccc3nc12	none (no result: Menin-MLL FL inh, IDH1 R132H inh, pAkt inh, Menin MLL FP TR, CXXC DNA block)
CN(C)C(=O)Oc1ccc(C(=O)c2ccccc2)cc1	none
O=C(N/N=C/c1c(O)n(C2CCCCC2)c(=S)[nH]c1=O)c1ccccc1O	IDH1 R132H inh inconclusive, Menin MLL FP TR inconclusive (no result: pAkt inh) | Resorufin autofl inactive | WT IDH1 inh inactive | IDH1 R132H conf 45µM
CCCCCc1nc2ccccc2c(=O)n1-c1ccc(C)cc1	none (no result: Menin-MLL FL inh, pAkt inh, Menin MLL FP TR, CXXC DNA block)
OCCN1CCN(CCCN2c3ccccc3Sc3ccc(C(F)(F)F)cc32)CC1	Menin MLL FP TR inconclusive
Nc1nc(CN2CCN(C(=O)COc3ccc(F)cc3)CC2)nc2ccccc12	none (no result: Menin-MLL FL inh, IDH1 R132H inh, pAkt inh, Menin MLL FP TR, CXXC DNA block)
COc1ccc(N=Cc2c(O)n(Cc3ccccc3)c(=S)[nH]c2=O)c(OC)c1	Menin-MLL FL inh inconclusive, CXXC DNA block 32µM (no result: Menin MLL FP TR) | MLL CXXC FP-Fl 159µM | MLL CXXC FP-TR inactive | MLL CXXC TRF inactive
O=[N+]([O-])c1ccc(NC2CCCCC2)c2ccncc12	none (no result: Menin-MLL FL inh, IDH1 R132H inh, pAkt inh, Menin MLL FP TR, CXXC DNA block)
COC(=O)C1=C(N)Oc2n[nH]c(-c3ccccc3)c2C12C(=O)N(C)c1ccccc12 (stereo not given)	none (no result: Menin-MLL FL inh, IDH1 R132H inh, pAkt inh, Menin MLL FP TR, CXXC DNA block)
CCC(=O)Oc1ccc(C(=O)Nc2cccc(C(=O)c3ccccc3)c2)cc1	IDH1 R132H inh 26µM, Menin MLL FP TR inconclusive | Resorufin autofl inactive | WT IDH1 inh inactive | IDH1 R132H conf 10µM
NC1(c2ccccc2)CCC1	none (no result: Menin-MLL FL inh, IDH1 R132H inh, pAkt inh, Menin MLL FP TR, CXXC DNA block)
c1cncc(CNCCN2CCCC2)c1	none (no result: Menin-MLL FL inh, IDH1 R132H inh, pAkt inh, Menin MLL FP TR, CXXC DNA block)
O=C1CSC(c2c(F)cccc2Cl)c2cn[nH]c2N1 (stereo not given)	none (no result: Menin-MLL FL inh, IDH1 R132H inh, pAkt inh, Menin MLL FP TR, CXXC DNA block)
CCOC(=O)c1c(-n2c(C)cc(C=C3C(=O)NC(=O)NC3=O)c2C)sc2c1CCCC2	IDH1 R132H inh 18µM, CXXC DNA block inconclusive | Resorufin autofl inactive | WT IDH1 inh 28µM | IDH1 R132H conf 11µM
FC(F)(F)c1ccc2c(c1)N(CCCN1CCN(CCCl)CC1)c1ccccc1S2	IDH1 R132H inh 37µM, Menin MLL FP TR inconclusive | Resorufin autofl inactive | WT IDH1 inh inactive | IDH1 R132H conf 8.9µM
CCCCCc1nc2c(c(=O)c3ccccc3n2C)c(=O)n1C1CCCCCC1	IDH1 R132H inh 10µM | Resorufin autofl inactive | WT IDH1 inh 35µM | IDH1 R132H conf 5µM
COCCCn1c(N)c(C(=O)Nc2sc3c(c2C(=O)OC)CCCC3)c2nc3ccccc3nc21	IDH1 R132H inh inconclusive, Menin MLL FP TR inconclusive | Resorufin autofl inactive | WT IDH1 inh inactive | IDH1 R132H conf inconclusive
N#C/C(=C\c1ccc(Cl)cc1)C(=O)Nc1ccc(Cl)cc1C(=O)c1ccccc1	none (no result: Menin-MLL FL inh, IDH1 R132H inh, pAkt inh, Menin MLL FP TR, CXXC DNA block)
COC(=O)c1ccc(CCN)cc1	none (no result: Menin-MLL FL inh, IDH1 R132H inh, pAkt inh, Menin MLL FP TR, CXXC DNA block)
Cc1cc(C=C2C(=O)NC(=O)NC2=O)c(C)n1-c1ccc2c(c1)OCO2	none
O=c1c2ccccc2nc(/C=C/c2cccnc2)n1Cc1ccccc1	IDH1 R132H inh 41µM, CXXC DNA block inconclusive | Resorufin autofl inactive | WT IDH1 inh 45µM | IDH1 R132H conf 25µM
Cc1cc(C=C2C(=O)NC(=S)NC2=O)c(C)n1-c1ccc2c(c1)OCO2	Menin-MLL FL inh inconclusive, IDH1 R132H inh 41µM, Menin MLL FP TR inconclusive, CXXC DNA block inconclusive | Resorufin autofl inactive | WT IDH1 inh inconclusive | IDH1 R132H conf 35µM
